Compounds without any hit were thinned out: in the full panel of roughly 79,000, 15% have a hit. The source made the active and inactive calls. Cut-off read from the data, not from the text of the source: active = growth inhibition above about 70%; inactive = the rest.
Experiments:
[1] = NCI Yeast Anticancer Drug Screen. Data for the rad52 strain (AID 147);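 note: 0% = growth of vehicle-treated control cultures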; settings: S. cerevisiae rad52 mutant growth inhibition, stronger effect = higher value
Method in brief: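 The repair-mutant yeast strain was incubated with compounds, then growth was read and inhibition derived relative to vehicle.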

[2] = NCI Yeast Anticancer Drug Screen. Data for the wt1 strain (AID 149);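 note: 0% = growth of vehicle-treated wt1 cultures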; settings: S. cerevisiae wt1 strain (SPY 50644) growth inhibition, stronger effect = higher value
Method in brief: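 Readout: yeast growth inhibition, normalised to vehicle controls, in the wt1 strain exposed to test compounds.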

[3] = NCI Yeast Anticancer Drug Screen. Data for the rad50EPP+ strain (AID 151);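 note: 0% = growth of vehicle-treated control cultures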; settings: S. cerevisiae rad50 mutant strain, stronger effect = higher value
Method in brief: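 Vehicle-normalised growth inhibition; rad50EPP+ yeast strain, altered in DNA damage repair, compound-treated.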

[4] = NCI Yeast Anticancer Drug Screen. Data for the mgt1 strain (AID 153); settings: S. cerevisiae mgt1 mutant growth inhibition, stronger effect = higher value
Method in brief: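 Vehicle-normalized growth inhibition is determined in mgt1 yeast, a strain selected for a defined alteration in DNA repair or cell cycle control.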

[5] = NCI Yeast Anticancer Drug Screen. Data for the mec2-1 strain (AID 157); settings: S. cerevisiae mec2-1 strain, stronger effect = higher value
Method in brief: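 Mutant yeast (mec2-1) grown with compound; growth inhibition relative to vehicle control reported.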

[6] = NCI Yeast Anticancer Drug Screen. Data for the rad14 strain (AID 159);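 note: 0% = growth of vehicle-treated control cultures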; settings: S. cerevisiae rad14 strain growth inhibition, stronger effect = higher value
Method in brief: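 Compound-treated yeast with a defined DNA-repair lesion; growth inhibition normalised to vehicle-treated cultures.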

[7] = NCI Yeast Anticancer Drug Screen. Data for the sgs1 mgt1 strain (AID 161);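 note: 0% = growth of cultures given vehicle only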; settings: S. cerevisiae sgs1 mgt1 strain, stronger effect = higher value
Method in brief: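 Percent growth inhibition was derived by comparing compound-exposed mutant yeast with vehicle-exposed cultures. The strain carries alterations in DNA damage repair.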

[8] = NCI Yeast Anticancer Drug Screen. Data for the CLN2oe strain (AID 163);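 note: 0% = growth of vehicle-only control cultures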; settings: S. cerevisiae CLN2oe strain, stronger effect = higher value
Method in brief: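 Compounds are applied to yeast harbouring a defined cell-cycle control change; reduced growth compared with vehicle-treated controls gives the value.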

[9] = NCI Yeast Anticancer Drug Screen. Data for the cln2 rad14 strain (AID 165);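 note: 0% = growth equal to vehicle treated cultures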; settings: S. cerevisiae cln2 rad14 strain, stronger effect = higher value
Method in brief: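 Readout is yeast growth inhibition versus vehicle-treated controls, using a strain with cln2 and rad14 alterations exposed to compound.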

[10] = NCI Yeast Anticancer Drug Screen. Data for the bub3 strain (AID 167); settings: S. cerevisiae bub3 mutant strain, stronger effect = higher value
Method in brief: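 Growth of a checkpoint-deficient yeast mutant is measured after compound exposure. Values represent inhibition relative to vehicle.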

[11] = NCI Yeast Anticancer Drug Screen. Data for the mlh1 strain (AID 171);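 note: 0% = growth of vehicle-treated control cultures of the same strain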; settings: S. cerevisiae mlh1 strain growth inhibition, stronger effect = higher value
Method in brief: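 Measured: yeast growth. Reference: vehicle-treated controls. Organism: strain with a defined alteration affecting DNA damage repair or cell cycle control, treated with compound.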

[12] = NCI Yeast Anticancer Drug Screen. Data for the sgs1 strain (AID 173);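 note: 0% = growth of vehicle-only control cultures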; settings: S. cerevisiae sgs1 mutant, stronger effect = higher value
Method in brief: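 Each compound was added to cultures of the altered yeast strain. Growth was recorded, and inhibition was derived by comparison with vehicle controls.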

[13] = NCI Yeast Anticancer Drug Screen. Data for the mlh1 rad18 strain (AID 175); settings: S. cerevisiae mlh1 rad18 strain growth inhibition, stronger effect = higher value
Method in brief: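 Genetically defined yeast (DNA repair-deficient) exposed to compounds; growth inhibition determined relative to vehicle.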

[14] = NCI Yeast Anticancer Drug Screen. Data for the rad18 strain (AID 177); settings: S. cerevisiae rad18 mutant growth inhibition, stronger effect = higher value
Method in brief: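 Vehicle-treated cultures served as the baseline for scoring compound-induced growth inhibition in DNA-repair-mutant yeast.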

[15] = NCI Yeast Anticancer Drug Screen. Data for the rad50 strain (AID 155);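 note: 0% = growth of vehicle-only cultures of the same strain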; settings: S. cerevisiae rad50 strain growth inhibition, stronger effect = higher value
Method in brief: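 Compounds were tested on a yeast strain with an engineered DNA damage repair alteration; the reported value is growth inhibition normalised to vehicle treatment.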

[16] = NCI Yeast Anticancer Drug Screen. Data for the wt2 strain (AID 169);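 note: 0% = growth of vehicle-treated yeast cultures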; settings: S. cerevisiae wt2 strain growth inhibition, stronger effect = higher value
Method in brief: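 Against vehicle-treated controls, the growth of yeast exposed to each compound was compared, and the inhibition was recorded.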

[17] = at 5.0 µM (retest, dose inferred, filed as 0.5)
[18] = at 50.0 µM (retest, dose inferred, filed as 5.0)

Measured: growth inhibition

O=C1c2ccccc2C(=O)C(Cl)C1Cl (stereo not given)
inactive: [1]; at 1.2 µM 1% | [1]; at 3.7 µM 15% | [2]; at 1.2 µM 7% | [2]; at 3.7 µM 18% | [3]; at 1.2 µM 7% | [3]; at 3.7 µM 36% | [4]; at 1.2 µM 7% | [4]; at 3.7 µM 13% | [5]; at 1.2 µM 9% | [5]; at 3.7 µM 22% | [5]; [17] 34% | [6]; at 1.2 µM 7% | [6]; at 3.7 µM 18% | [7]; [17] 33% | [8]; at 1.2 µM 4% | [8]; at 3.7 µM 10% | [9]; [17] 10% | [10]; at 1.2 µM 13% | [10]; at 3.7 µM 35% | [11]; at 1.2 µM 1% | [11]; at 3.7 µM 4% | [12]; at 1.2 µM 4% | [12]; at 3.7 µM 15% | [13]; [17] 21% | [14]; at 1.2 µM 1% | [14]; at 3.7 µM 10%
active: [1]; at 11.0 µM 88% | [1]; at 33.0 µM 99% | [1]; at 100.0 µM 98% | [2]; at 11.0 µM 72% | [2]; at 33.0 µM 99% | [2]; at 100.0 µM 99% | [3]; at 11.0 µM 98% | [3]; at 33.0 µM 99% | [3]; at 100.0 µM 98% | [4]; at 11.0 µM 99% | [4]; at 33.0 µM 99% | [4]; at 100.0 µM 99% | [5]; at 11.0 µM 90% | [5]; at 33.0 µM 99% | [5]; [18] 99% | [5]; at 50.0 µM 99.4% | [5]; at 100.0 µM 99% | [6]; at 11.0 µM 92% | [6]; at 33.0 µM 99% | [6]; at 100.0 µM 99% | [7]; [18] 99% | [7]; at 50.0 µM 99.5% | [8]; at 11.0 µM 71% | [8]; at 33.0 µM 99% | [8]; at 100.0 µM 98% | [9]; [18] 99% | [9]; at 50.0 µM 99.1% | [10]; [17] 88% | [10]; at 11.0 µM 98% | [10]; at 33.0 µM 99% | [10]; [18] 99% | [10]; at 50.0 µM 99.3% | [10]; at 100.0 µM 99% | [11]; at 11.0 µM 93% | [11]; at 33.0 µM 99% | [11]; at 100.0 µM 99% | [12]; at 11.0 µM 89% | [12]; at 33.0 µM 99% | [12]; at 100.0 µM 99% | [13]; [18] 99% | [13]; at 50.0 µM 99.3% | [14]; at 11.0 µM 91% | [14]; at 33.0 µM 99% | [14]; at 100.0 µM 99%

N#Cc1cc(N(CCCl)CCCl)c([N+](=O)[O-])cc1[N+](=O)[O-]
inactive: [1]; at 1.2 µM 7% | [1]; at 3.7 µM 19% | [1]; at 11.0 µM 28% | [1]; at 33.0 µM 67% | [2]; at 1.2 µM -6% | [2]; at 3.7 µM 4% | [2]; at 11.0 µM -7% | [2]; at 33.0 µM 2% | [2]; at 100.0 µM 58% | [3]; at 1.2 µM 15% | [3]; at 3.7 µM 17% | [3]; at 11.0 µM 11% | [3]; at 33.0 µM 32% | [3]; at 100.0 µM 39% | [15]; at 1.2 µM -4% | [15]; at 3.7 µM -8% | [15]; [17] 5% | [15]; at 11.0 µM 10% | [15]; at 33.0 µM 40% | [15]; [18] 42% | [15]; at 100.0 µM 65% | [5]; at 1.2 µM 22% | [5]; at 3.7 µM 24% | [5]; [17] -43% | [5]; at 11.0 µM 23% | [5]; at 33.0 µM 28% | [5]; [18] 11% | [5]; at 100.0 µM 67% | [6]; at 1.2 µM 3% | [6]; at 3.7 µM 7% | [6]; at 11.0 µM 19% | [6]; at 33.0 µM 61% | [7]; [17] -19% | [7]; [18] 46% | [8]; at 1.2 µM 2% | [8]; at 3.7 µM 6% | [8]; at 11.0 µM -2% | [8]; at 33.0 µM 14% | [9]; [17] 11% | [9]; [18] 43% | [10]; at 1.2 µM 11% | [10]; at 3.7 µM 10% | [10]; [17] -11% | [10]; at 11.0 µM -7% | [10]; at 33.0 µM 31% | [10]; [18] 40% | [16]; at 1.2 µM 4% | [16]; at 3.7 µM 6% | [16]; at 11.0 µM 8% | [16]; at 33.0 µM 36% | [11]; at 1.2 µM 34% | [11]; at 3.7 µM 4% | [11]; at 11.0 µM 34% | [13]; [17] 21%
active: [1]; at 100.0 µM 85% | [15]; at 50.0 µM 87.4% | [5]; at 50.0 µM 88.8% | [6]; at 100.0 µM 88% | [7]; at 50.0 µM 90.3% | [8]; at 100.0 µM 71% | [9]; at 50.0 µM 79.5% | [10]; at 50.0 µM 84.9% | [10]; at 100.0 µM 79% | [16]; at 100.0 µM 80% | [11]; at 33.0 µM 70% | [11]; at 100.0 µM 92% | [13]; [18] 76% | [13]; at 50.0 µM 80.5%

COc1cc2ccccc2c2cc([N+](=O)[O-])oc12
active: [1]; at 1.2 µM 82% | [1]; at 3.7 µM 88% | [1]; at 11.0 µM 91% | [1]; at 33.0 µM 91% | [1]; at 100.0 µM 91% | [3]; at 1.2 µM 82% | [3]; at 3.7 µM 86% | [3]; at 11.0 µM 91% | [3]; at 33.0 µM 90% | [3]; at 100.0 µM 88% | [5]; at 100.0 µM 78% | [6]; at 1.2 µM 91% | [6]; at 3.7 µM 93% | [6]; at 11.0 µM 95% | [6]; at 33.0 µM 94% | [6]; at 100.0 µM 93% | [7]; [17] 73% | [7]; [18] 76% | [9]; [17] 91% | [9]; [18] 84% | [9]; at 50.0 µM 84.3% | [12]; at 1.2 µM 79% | [12]; at 3.7 µM 84% | [12]; at 11.0 µM 89% | [12]; at 33.0 µM 89% | [12]; at 100.0 µM 89% | [13]; [17] 89% | [13]; [18] 88% | [13]; at 50.0 µM 88.3% | [14]; at 1.2 µM 96% | [14]; at 3.7 µM 96% | [14]; at 11.0 µM 95% | [14]; at 33.0 µM 94% | [14]; at 100.0 µM 88%
inactive: [2]; at 1.2 µM 4% | [2]; at 3.7 µM 6% | [2]; at 11.0 µM 15% | [2]; at 33.0 µM 29% | [2]; at 100.0 µM 36% | [4]; at 1.2 µM 2% | [4]; at 3.7 µM 11% | [4]; at 11.0 µM 26% | [4]; at 33.0 µM 43% | [4]; at 100.0 µM 59% | [5]; at 1.2 µM 23% | [5]; at 3.7 µM 39% | [5]; [17] 45% | [5]; at 11.0 µM 55% | [5]; at 33.0 µM 65% | [5]; [18] 62% | [5]; at 50.0 µM 53% | [7]; at 50.0 µM 60.9% | [16]; at 1.2 µM 5% | [16]; at 3.7 µM 11% | [16]; at 11.0 µM 23% | [16]; at 33.0 µM 36% | [16]; at 100.0 µM 51%

Source: PubChem BioAssay (NCI)
